Screens as filed in PubChem BioAssay.
Hits are enriched below; roughly 9.4% of the tested compounds scored in any of these assays.
ELG1 DNA repair = inhibitors of ELG1-dependent DNA repair in HEK293T cells; HEK293T ELG1-luciferase reporter, luminescence, 16 h; DNA damage induced by 5-fluorouridine; Potency, µM (doses to about 46.1 µM), most hits filed as inhibitors; 330,000 tested, 2.3% active; note: nearly all actives have a fitted effect of over 55% in size
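HEK293T cells expressing luciferase-tagged ELG1 (2,000/well) received 5-Fluorouridine plus compound or DMSO for 16 hr at 37 °C. Luciferase was read by ONE-Glo luminescence after 30 min at room temperature.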
FLuc modulator = inhibits or activates purified firefly luciferase, miR-21 counter-screen; AID 588342; 360,000 tested, 6.9% active; P08659; Potency, µM (top dose mostly 57.5 µM), actives largely listed as inhibitors; purified FLuc, Km substrates, luminescence inhibition; note: nearly all actives have a fitted effect of over 55% in size
Target sequence (P08659 whole entry, looked up): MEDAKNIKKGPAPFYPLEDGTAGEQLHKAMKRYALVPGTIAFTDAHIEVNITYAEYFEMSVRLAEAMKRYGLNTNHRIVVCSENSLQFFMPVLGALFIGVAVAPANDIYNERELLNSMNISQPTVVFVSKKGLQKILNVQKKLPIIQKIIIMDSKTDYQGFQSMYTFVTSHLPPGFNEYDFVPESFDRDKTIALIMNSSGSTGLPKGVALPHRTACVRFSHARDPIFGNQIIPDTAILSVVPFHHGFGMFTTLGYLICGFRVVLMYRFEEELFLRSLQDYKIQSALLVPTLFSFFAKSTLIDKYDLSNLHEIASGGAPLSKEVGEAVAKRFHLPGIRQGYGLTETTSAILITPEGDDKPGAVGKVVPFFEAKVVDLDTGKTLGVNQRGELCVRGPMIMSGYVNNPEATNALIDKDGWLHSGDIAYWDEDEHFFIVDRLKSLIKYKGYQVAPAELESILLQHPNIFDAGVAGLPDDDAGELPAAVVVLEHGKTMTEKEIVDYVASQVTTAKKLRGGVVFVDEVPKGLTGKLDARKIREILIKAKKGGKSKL
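Purified P. pyralis luciferase (10nM final) with 10uM D-luciferin and 10uM ATP (Km levels) in 50mM Tris acetate pH 7.5, 10mM Mg acetate, 0.01% Tween-20, 0.05% BSA; qHTS 6-point titration, ~60 µM downward; luminescence read.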
Rab9 prom act = activators of Rab9 promoter; Huh7 Rab9 promoter-luciferase reporter, luminescence, 24 h; 320,000 tested, 2.8% active; Potency, µM (top dose mostly 9.22 µM), actives largely listed as activators; AID 485297; note: nearly all actives have a fitted effect of over 60% in size
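Cell-based reporter: Huh7 stable for Rab9 promoter-driven luciferase, plated in reduced-serum medium with 10% FBS at 1500 cells/well, compound-treated 24 h at 37 °C, luminescence read after 10 min reagent.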
NPC1 prom act = NPC1 promoter activation | Huh7 NPC1 promoter luciferase reporter, 24 h | Potency, µM (top dose mostly 9.22 µM), actives largely listed as activators | 320,000 tested, 2.4% active | AID 485313; note: nearly all actives have a fitted effect of over 60% in size
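Stable NPC1-promoter luciferase Huh7 line; cpd (DMSO) 24 h, 37 °C, 5% CO2; Amplite luciferase reagent 10 min RT; luminescence readout. qHTS format.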
SMN2 splice up = enhancers of SMN2 splice variant expression. HEK293 SMN2-luciferase splicing reporter, luminescence, 30-36 h. Potency, µM (top dose mostly 46.1 µM), hits mostly activators. 210,000 tested, 2.8% active. AID 1458; note: nearly all actives have a fitted effect of over 55% in size
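qHTS luciferase splicing reporter: luminescence rises when SMN2 exon 7 is included in transfected HEK293 cells. Compound exposure lasted 30-36 h at 37C, with 4.5 mM final sodium butyrate as control, followed by a ONE-Glo read.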
ELG1 genotoxic = genotoxicity induction in ELG1-luciferase HEK293T cells; AID 504466; 330,000 tested, 1.3% active; Potency, µM (highest dose often 46 µM), hits mostly activators; HEK293T ELG1-luciferase reporter, luminescence, 16 h; note: nearly all actives have a fitted effect of over 60% in size
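After overnight (16 hr) compound treatment at 37 °C, ELG1-luciferase HEK293T cells were lysed with ONE-Glo; luminescence quantified 30 min later at room temperature.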
Large screens that a line does not name were inactive. Calls come from the whole dose curve; as a rule, active = well fitted curve in the direction sought with a large enough effect; inconclusive = small, poorly fitted or top-dose-only effect, or another doubt; inactive = no such curve, though single readings can be large; an effect the other way counts as inactive or inconclusive.

COc1ccc(C(C)=O)cc1CSc1nnc(Nc2ccccc2)s1	ELG1 DNA repair 14.6µM
Cc1cnc(C(=O)Nc2ccc3c(c2)CCC3)cn1	ELG1 DNA repair inconclusive, FLuc modulator 2.39µM, Rab9 prom act 0.501µM, NPC1 prom act inconclusive, SMN2 splice up 11.2µM, ELG1 genotoxic inconclusive
O=C(NCC1CCN(Cc2cccc(F)c2)CC1)c1cc2ccc3cccnc3c2[nH]1	none (no result: ELG1 DNA repair, Rab9 prom act, NPC1 prom act, SMN2 splice up, ELG1 genotoxic)
CC(C)c1ccc(C2=CC(c3cccc(Cl)c3)n3c(nc4ccccc43)N2)cc1 (configuration not stated)	FLuc modulator 21µM (no result: ELG1 DNA repair, Rab9 prom act, NPC1 prom act, SMN2 splice up, ELG1 genotoxic)
Cc1csc(NC(=O)c2ccc(S(=O)(=O)N(C)c3ccccc3)cc2)n1	ELG1 DNA repair 23.1µM, FLuc modulator inconclusive
Cc1cccc(Oc2nc3ccccn3c(=O)c2/C=C(\C#N)c2nc3ccccc3s2)c1C	FLuc modulator inconclusive (no result: ELG1 DNA repair, Rab9 prom act, NPC1 prom act, ELG1 genotoxic)
Cn1c(-c2ccccc2)cc2c3no[n+]([O-])c3ccc21	FLuc modulator 13µM, NPC1 prom act inconclusive
O=C(N/N=C/c1cn(Cc2ccccc2)c2ccccc12)c1ccncc1	ELG1 DNA repair 18µM, FLuc modulator inconclusive
COC(=O)c1c(NC(=O)c2ccccc2C(=O)O)sc2c1CCCC2	FLuc modulator 12µM (no result: ELG1 DNA repair, Rab9 prom act, NPC1 prom act, ELG1 genotoxic)
COc1ccc2c(c1)/C(=N/N1C(=O)c3ccccc3C1=O)C(=O)N2	none
O=C(CCSc1nnc2ccc3ccccc3n12)Nc1ccc(F)cc1	none
Cc1cccc(CN2CCN(CC(=O)Nc3c(C)cccc3C)S2(=O)=O)c1	none (no result: ELG1 DNA repair, Rab9 prom act, NPC1 prom act, SMN2 splice up, ELG1 genotoxic)
COc1ccc(C(=O)Nc2nc(CC(=O)NCCc3ccccc3)cs2)cc1	FLuc modulator 4.8µM (no result: SMN2 splice up)
COc1ccc(-c2cn3nc(SCC(=O)Nc4ccc(C)c(Cl)c4)ccc3n2)cc1	FLuc modulator 2.7µM (no result: ELG1 DNA repair, Rab9 prom act, NPC1 prom act, SMN2 splice up, ELG1 genotoxic)
Cc1cc(C(=O)Nc2nnc(C(F)(F)F)s2)cs1	ELG1 DNA repair inconclusive, FLuc modulator 12µM, Rab9 prom act inconclusive, NPC1 prom act inconclusive (no result: SMN2 splice up)
CCN1CCN(c2nc3c(S(=O)(=O)c4ccc(Br)cc4)nnn3c3ccsc23)CC1	none (no result: ELG1 DNA repair, Rab9 prom act, NPC1 prom act, SMN2 splice up, ELG1 genotoxic)
COc1ccc(-c2onc(C)c2C)cc1S(=O)(=O)Nc1cc(Cl)ccc1C	none (no result: ELG1 DNA repair, Rab9 prom act, NPC1 prom act, SMN2 splice up, ELG1 genotoxic)
Cc1nn(-c2ccc(F)cc2)c(Cl)c1/C=N/NC(=O)c1cccs1	ELG1 DNA repair inconclusive, FLuc modulator inconclusive, Rab9 prom act 2µM, NPC1 prom act inconclusive, SMN2 splice up inconclusive
Oc1ccc(NCc2ccccc2OCc2ccc(Cl)cc2)cc1	FLuc modulator 21µM, SMN2 splice up 22µM (no result: ELG1 DNA repair, Rab9 prom act, NPC1 prom act, ELG1 genotoxic)
COc1ccc(NC(=O)c2c(NC(=O)CCC(=O)O)sc3c2CCCCC3)cc1	none (no result: SMN2 splice up)
COc1cc(NC(=O)CSc2nnc(C)n3c2cc2oc(C)cc23)cc(OC)c1	none (no result: ELG1 DNA repair, Rab9 prom act, NPC1 prom act, SMN2 splice up, ELG1 genotoxic)
CCOc1ccc(Br)cc1CNCCSc1nnnn1-c1ccccc1	none (no result: ELG1 DNA repair, Rab9 prom act, NPC1 prom act, SMN2 splice up, ELG1 genotoxic)
Fc1ccc2nc(Nc3nc4cc5c(cc4s3)OCO5)sc2c1	ELG1 DNA repair inconclusive, FLuc modulator 6µM, Rab9 prom act 2µM, NPC1 prom act 2.5µM, SMN2 splice up 11µM, ELG1 genotoxic 13µM
O=C1COc2ccc(-c3cc(-c4ccc(F)cc4)c4c(n3)-c3ccccc3OC4)cc2N1	none (no result: ELG1 DNA repair, Rab9 prom act, NPC1 prom act, ELG1 genotoxic)
O=C(c1ccco1)N1C(=O)c2cccc3cccc1c23	SMN2 splice up 10µM
CCN1CCN(Cc2ccc(NC(=O)Nc3ccc(OC)cc3)cc2)CC1	ELG1 DNA repair inconclusive, FLuc modulator inconclusive, ELG1 genotoxic inconclusive
COc1ccc(/C=C2\SC(=S)N(C(C)C(=O)NC3C=CS(=O)(=O)C3)C2=O)cc1 (configuration not stated)	ELG1 DNA repair inconclusive, FLuc modulator 17µM (no result: SMN2 splice up)
COc1cccc(-c2cc(C(=O)N3CCc4ccccc4C3)[nH]n2)c1	ELG1 DNA repair inconclusive, FLuc modulator 10.7µM, ELG1 genotoxic inconclusive (no result: SMN2 splice up)
Cc1ccc(S(=O)(=O)Nc2ccc(NC(=O)/C=C/C(=O)O)cc2)cc1	none
Cc1cccn2c(=O)c(C(=O)NCCc3ccccc3)cnc12	FLuc modulator 4.8µM (no result: ELG1 DNA repair, Rab9 prom act, NPC1 prom act, SMN2 splice up, ELG1 genotoxic)
CN(C)S(=O)(=O)c1ccc2c(c1)N(CC(=O)Nc1ccc(F)cc1)C(=O)CS2	none (no result: ELG1 DNA repair, Rab9 prom act, NPC1 prom act, SMN2 splice up, ELG1 genotoxic)
CCOc1ccccc1NC(=O)c1nn(-c2ccc(C)cc2)c(=O)n(C)c1=O	none (no result: ELG1 DNA repair, Rab9 prom act, NPC1 prom act, SMN2 splice up, ELG1 genotoxic)
Cc1ccc2nc(Nc3ccc4[nH]c(=O)[nH]c4c3)c(-n3nc(C)cc3C)nc2c1	ELG1 DNA repair inconclusive, FLuc modulator 0.85µM, Rab9 prom act inconclusive, SMN2 splice up 18µM, ELG1 genotoxic inconclusive
Cc1ccn2c(c1)nc(=O)c1cc(S(=O)(=O)N3CCC(C)CC3)c(Cl)cc12	none (no result: ELG1 DNA repair, Rab9 prom act, NPC1 prom act, ELG1 genotoxic)
Oc1ccc2cccnc2c1	none
